# Compound activity deposited in PubChem BioAssay by National Center for Advancing Translational Sciences (NCATS).
# Compounds with a hit are over-represented: about 18% of the library has one in this group of screens.
# TDP1 cell noCPT: qHTS for Inhibitors of human tyrosyl-DNA phosphodiesterase 1 (TDP1): qHTS in cells in absence of CPT; DT40 Tdp1-/- hTDP1 cells, no CPT, ATP luminescence, 48 h; Potency, µM (top dose mostly 46.2 µM), without a hit: top-dose activity change, negative = growth inhibition, actives largely listed as inhibitors; hit rate 15% among 420,000; AID 686978, 2013; further: potency means the concentration at half of the fitted maximal effect; nearly all actives have a fitted effect of over 55% in size
#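 Growth kinetics read by CellTiter-Glo luminescence after ≥48 hr at 37 °C. Cells: DT40 Tdp1-/- stably carrying human TDP1, 400 per well, compound exposure in the absence of CPT (DMSO vehicle).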
# TDP1 inh: inhibitors of human tyrosyl-DNA phosphodiesterase TDP1; Q9NUW8; recombinant TDP1, AlphaScreen DNA substrate cleavage; Potency, µM (doses to about 130 µM), inactives show top-dose activity change, negative = inhibition, actives largely listed as inhibitors; hit rate 0.28% among 350,000; AID 485290; further: potency means the concentration at half of the fitted maximal effect; nearly all actives have a fitted effect of over 40% in size
# Target sequence (Q9NUW8 whole entry, looked up): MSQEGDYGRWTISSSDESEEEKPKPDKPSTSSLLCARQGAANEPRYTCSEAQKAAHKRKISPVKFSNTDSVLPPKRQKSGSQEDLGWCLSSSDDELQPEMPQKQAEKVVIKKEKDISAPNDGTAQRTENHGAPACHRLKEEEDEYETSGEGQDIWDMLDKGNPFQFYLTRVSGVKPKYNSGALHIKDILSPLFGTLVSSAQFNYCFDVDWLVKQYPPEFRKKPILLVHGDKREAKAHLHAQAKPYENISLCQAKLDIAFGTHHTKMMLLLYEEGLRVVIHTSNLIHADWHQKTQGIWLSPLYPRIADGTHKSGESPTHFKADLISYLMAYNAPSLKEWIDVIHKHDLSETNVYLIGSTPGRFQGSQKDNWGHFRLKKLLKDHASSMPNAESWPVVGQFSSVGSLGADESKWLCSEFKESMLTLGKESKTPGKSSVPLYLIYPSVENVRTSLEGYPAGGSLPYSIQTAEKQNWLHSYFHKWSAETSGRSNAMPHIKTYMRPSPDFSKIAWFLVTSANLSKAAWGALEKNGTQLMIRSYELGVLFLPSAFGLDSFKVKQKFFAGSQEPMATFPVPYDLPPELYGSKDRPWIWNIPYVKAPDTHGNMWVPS
#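 Tdp1 1 nM final; 15 min RT w/ cpd; substrate 15 nM, 5 min; beads 10 ug/ml, 10 min; AlphaScreen read. Neg ctrl: no enzyme.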
# IL-1B inflam inh: inflammasome signaling inhibition, IL-1 beta readout | THP-1 LPS/ATP IL-1B secretion, AlphaLISA, 16 h; hits give low values | activity change, % at 57.5 µM | hit rate 4.7% among 360,000 | AID 743279; in the data active means activity change below about -50%; inconclusive means mostly about -30% to -49%
#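 THP-1 cells pretreated 1 hr with compounds (up to 57.5 uM final), then stimulated with LPS (250 ng/mL final) plus ATP (1.25 mM final); secreted IL-1B measured by AlphaLISA after 16 hr, decreased signal indicating inhibition.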
# Six1-Eya2 inh: Six1/Eya2 interaction inhibition; Q15475+O00167; AlphaScreen GST-Six1/His-Eya2 binding, biochemical; hits give low values; activity change, % (test concentration not listed); hit rate 0.56% among 360,000; in the data active means activity change below about -65%; inconclusive means mostly about -30% to -63%
#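 Homogeneous AlphaScreen proximity assay pairing GST-Six1 with His-tagged Eya2 (added as 5X mix: 250 nM and 500 nM) in 50 mM Tris pH 8.0, 300 mM NaCl, 1 mM TCEP. Glutathione donor and nickel acceptor beads; 1 h, 37 °C, dark.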
# DT40 TDP1 CPT: growth inhibition of DT40 Tdp1-/-;hTDP1 cells with camptothecin (screen for TDP1 inhibitors). chicken DT40 Tdp1-/-;hTDP1 cells + 20 nM CPT, ATP luminescence, 48 h. Potency, µM (series often up to 46.2 µM), for inactives: at the top dose activity change, negative = growth inhibition, most hits filed as inhibitors. hit rate 12% among 420,000. AID 686979; further: potency means the concentration at half of the fitted maximal effect; nearly all actives have a fitted effect of over 55% in size
#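 Chicken DT40 Tdp1-/- cells complemented with human TDP1, 400 cells/well, exposed to compounds plus 20 nM camptothecin for at least 48 h at 37 C; viability read as ATP content by CellTiter-Glo luminescence.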
# CtBP-E1A inh: inhibitors of CtBP/E1A interaction; AlphaScreen GST-E1A/His-CtBP binding, 1536-well; hits give low values; activity change, % (test concentration not listed); hit rate 0.49% among 340,000; AID 651724; in the data active means activity change below about -65%; inconclusive means mostly about -30% to -63%
#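 Homogeneous bead-based format: GST-tagged E1A captured on glutathione donor beads, His-tagged CtBP on nickel acceptor beads; compounds precede bead addition by 2 h at 37 °C.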
# * = called active by the depositor; ? = inconclusive; . = no result shown. Unless noted, the call rests on the fitted dose curve; in most records, active means well fitted curve in the direction sought with a large enough effect; inconclusive means small, poorly fitted or top-dose-only effect, or another doubt; inactive means no such curve, though single readings can be large; an effect the other way counts as inactive or inconclusive. On the % scale 0 is the no-effect control and ±100 the full control effect.
SMILES,TDP1 cell noCPT,TDP1 inh,IL-1B inflam inh,Six1-Eya2 inh,DT40 TDP1 CPT,CtBP-E1A inh
Cc1sc(NC(=O)CCS(=O)(=O)c2ccccc2)c(C#N)c1C,?,.,-3,-1,23µM*,0
Cc1ccc(NC(=O)Nc2nc3ccc(S(C)(=O)=O)cc3s2)cc1,-5%,-6%,2,2,3%,-2
O=C1OC[C@@H]2CCCN2C(=O)[C@@H](CC(=O)N(CCO)Cc2ccccc2)C/C=C\CC[C@H]1Cc1ccc(F)cc1,?,2%,-12,-4,?,3
Cc1ccc(Nc2c(-c3ccncc3)nc3ccc(C)cn23)cc1,?,8%,.,.,16µM*,.
O=C(N/N=C/c1cn(CCOc2ccccc2)c2ccccc12)c1ccncc1,-7%,8%,14,15,1%,-8
CCCCCCSc1cc(-c2nc3ccc(Cl)cn3c2NC2CCCCC2)ccc1OC,16µM*,-6%,-17,11,?,6
C=CCNC(=S)NNC(=O)c1ccc(OCCCC)cc1,-25%,0%,8,6,-13%,-3
CC1CCN(S(=O)(=O)c2ccc3c(c2)oc(=O)n3CC(=O)N2c3ccccc3CC2C)CC1 (centres undefined),-24%,4%,-22,6,-36%,-25
O=c1[nH]c(/C(Cl)=C/c2cc(Cl)ccc2O)nc2cc(Cl)ccc12,13µM*,7%,-105*,2,13µM*,-12
CCOc1ccc(-c2cc(C(=O)NCc3ccc(C(F)(F)F)cc3)[nH]n2)c(C)c1,9%,.,16,2,3%,7
Oc1c(C(c2ccccc2)N2CCOCC2)ccc2ccccc12 (centres undefined),9.2µM*,.,-99*,-13,8.2µM*,-5
COCC(C)OC(=O)c1c(N)n(-c2ccc(OC)c(OC)c2)c2nc3ccccc3nc12 (centres undefined),-10%,0%,-5,-4,-3%,.
COc1ccc(CC(N)c2csc(NC(=O)NCCc3ccccc3)n2)cc1 (centres undefined),?,.,?,-28,?,-26
CCc1noc(C)c1C(=O)Nc1cccc(S(=O)(=O)N2CCCCCC2)c1,?,.,-1,1,-28%,-4
O=C(NCc1ccncc1)c1ccc(Cl)c(S(=O)(=O)N2CCOCC2)c1,-22%,1%,20,5,4%,1
COc1ccc(CC(=O)OC(C)C(=O)c2ccc(C)cc2)cc1 (centres undefined),-1%,79µM*,-3,57,-10%,44
Cc1cc(Cl)ccc1-c1cc2nc(NCCCN(C)C)n(C)c(=O)c2s1,13µM*,.,-11,4,23µM*,-13
CN(CCc1ccccn1)C(=O)CCC1CCCN(C(=O)CN2CCCCCC2)C1 (centres undefined),7%,2%,-1,5,-4%,8
Cn1cc(-c2cnc3c(NC=O)cc(-c4cccc(C(F)(F)F)c4)cn23)cn1,21µM*,.,0,-15,?,-4
COC(=O)N1C(=O)[C@](c2ccc(Cl)cc2)(C(C)C)N1C(=O)OC,23µM*,.,.,4,13µM*,0
O=C(N/N=C/c1ccc(OC(=O)c2cccs2)cc1)c1cccc(F)c1,21µM*,-14%,-12,-4,23µM*,0
Cc1ccccc1NC(=O)c1cccc2nc3ccccc3nc12,23µM*,10%,-18,-29,?,?
CCCOc1ccc(S(=O)(=O)N2CCOCC2)cc1[N+](=O)[O-],-3%,1%,10,5,7%,2
CC(C)(C)C(=O)Nc1ccc(C(=O)N/N=C/c2ccccc2OC(=O)c2ccc(Cl)cc2)cc1,4.6µM*,3%,3,2,5.2µM*,-21
Cc1c([N+](=O)[O-])cc(N2C(=O)C=CC2=O)cc1[N+](=O)[O-],1.6µM*,.,-15,-10,0.73µM*,0
c1ccc(Sc2ccccn2)cc1,2%,.,1,6,5%,5
